PubChem BioAssay (EPA / NIEHS)
Where “and” joins values, the source holds several entries; their conditions need not be identical. Equal values may be shown once. The source holds several records for some structures; these can differ, active in one and inactive in another. Calls of active or inactive are those of the source. Rule for the calls: active = hit-call score of the fitted dose curve at least 0.9, where 1 is the maximum; inactive = score below 0.9.

read-out: Interferon-inducible T-cell alpha chemoattractant (ITAC), CXCL11 (gene 6373); test: BSK_BE3C_ITAC: BioMAP Diversity Plus: BE3C Assay for Interferon-inducible T-cell alpha chemoattractant (ITAC) Biomarker Activity (AID 2284279); settings: primary human bronchial epithelial cells
How it was run: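 ELISA for I-TAC in primary human bronchial epithelial cultures 24 h post-treatment, fitted relative to DMSO baseline in positive direction. Cytotoxicity checked in parallel cultures by sulforhodamine B protein staining.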

SMILES	AC50	outcome
O=C(O)C(F)(F)C(F)(F)C(F)(F)C(F)(F)C(F)(F)C(F)(F)C(F)(F)C(F)(F)C(F)(F)C(F)(F)F	2.65 µM (active) and 2.84 µM (active)	
CC(=O)OC(c1ccccc1)C(Cl)(Cl)Cl (centres undefined)		inactive
COC(=O)Cc1ccccc1		inactive
O=C(O)C(F)(F)C(F)(F)C(F)(F)C(F)(F)C(F)(F)C(F)(F)F		inactive
O=C(O)CCC(F)(C(F)(F)F)C(F)(F)F		inactive

read-out: Interleukin-8 (IL8), CXCL8 (gene 3576); test: BSK_BE3C_IL8: BioMAP Diversity Plus: BE3C Assay for Interleukin-8 (IL8) Biomarker Activity (AID 2284280); settings: primary human bronchial epithelial cells
How it was run: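 Dose human bronchial epithelial cells with chemical; incubate 24 h; quantify IL-8 by ELISA; fit response upward versus DMSO controls.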

SMILES	AC50	outcome
O=C(O)C(F)(F)C(F)(F)C(F)(F)C(F)(F)C(F)(F)C(F)(F)C(F)(F)C(F)(F)C(F)(F)C(F)(F)F	4.19 µM (active) and 3.81 µM (active)	
CC(=O)OC(c1ccccc1)C(Cl)(Cl)Cl (centres undefined)		inactive
COC(=O)Cc1ccccc1		inactive
O=C(O)C(F)(F)C(F)(F)C(F)(F)C(F)(F)C(F)(F)C(F)(F)F		inactive
O=C(O)CCC(F)(C(F)(F)F)C(F)(F)F		inactive

read-out: Epidermal growth factor receptor (EGFR), EGFR (gene 1956); test: BSK_BE3C_EGFR: BioMAP Diversity Plus: BE3C Assay for Epidermal growth factor receptor (EGFR) Biomarker Activity (AID 2284281); settings: primary human bronchial epithelial cells
How it was run: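 ELISA read-out of EGFR levels on human bronchial epithelial primary cells collected 24 h post-dosing. DMSO served as negative control and baseline for gain-of-signal fitting.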

SMILES	AC50	outcome
O=C(O)C(F)(F)C(F)(F)C(F)(F)C(F)(F)C(F)(F)C(F)(F)C(F)(F)C(F)(F)C(F)(F)C(F)(F)F	4.31 µM (active) and 2.34 µM (active)	
CC(=O)OC(c1ccccc1)C(Cl)(Cl)Cl (centres undefined)		inactive
COC(=O)Cc1ccccc1		inactive
O=C(O)C(F)(F)C(F)(F)C(F)(F)C(F)(F)C(F)(F)C(F)(F)F		inactive
O=C(O)CCC(F)(C(F)(F)F)C(F)(F)F		inactive

read-out: KRT18 (gene 3875); test: BSK_BE3C_Keratin818: BioMAP Diversity Plus: BE3C Assay for Keratin 818 Biomarker Activity (AID 2284282); settings: primary human bronchial epithelial cells
How it was run: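 In this multiplexed primary-cell system, bronchial epithelial cells were dosed and harvested at 24 h. Keratin 8/18 was determined by ELISA and analysed for increases over DMSO controls.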

SMILES	AC50	outcome
O=C(O)C(F)(F)C(F)(F)C(F)(F)C(F)(F)C(F)(F)C(F)(F)C(F)(F)C(F)(F)C(F)(F)C(F)(F)F	4.21 µM (active) and 5.29 µM (active)	
CC(=O)OC(c1ccccc1)C(Cl)(Cl)Cl (centres undefined)		inactive
COC(=O)Cc1ccccc1		inactive
O=C(O)C(F)(F)C(F)(F)C(F)(F)C(F)(F)C(F)(F)C(F)(F)F		inactive
O=C(O)CCC(F)(C(F)(F)F)C(F)(F)F		inactive

read-out: Matrix Metallopeptidase 9 (MMP9), MMP9 (gene 4318); test: BSK_BE3C_MMP9: BioMAP Diversity Plus: BE3C Assay for Matrix Metallopeptidase 9 (MMP9) Biomarker Activity (AID 2284283); settings: primary human bronchial epithelial cells
How it was run: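 Endpoint is the ELISA MMP-9 signal in human primary bronchial epithelial cultures taken 24 h after chemical dosing. DMSO serves as negative control and baseline, with gain-of-signal fitting.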

SMILES	AC50	outcome
O=C(O)C(F)(F)C(F)(F)C(F)(F)C(F)(F)C(F)(F)C(F)(F)C(F)(F)C(F)(F)C(F)(F)C(F)(F)F	3.77 µM (active) and 3.33 µM (active)	
CC(=O)OC(c1ccccc1)C(Cl)(Cl)Cl (centres undefined)		inactive
COC(=O)Cc1ccccc1		inactive
O=C(O)C(F)(F)C(F)(F)C(F)(F)C(F)(F)C(F)(F)C(F)(F)F	30 µM (active)	inactive
O=C(O)CCC(F)(C(F)(F)F)C(F)(F)F		inactive

read-out: Plasminogen activator inhibitor-1 (PAI1), SERPINE1 (gene 5054); test: BSK_CASM3C_PAI1: BioMAP Diversity Plus: CASM3C Assay for Plasminogen activator inhibitor-1 (PAI1) Biomarker Activity (AID 2284284); settings: primary human coronary artery smooth muscle cells;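 note: PAI-1 protein level measured by ELISA 24 h after dosing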

SMILES	outcome
O=C(O)C(F)(F)C(F)(F)C(F)(F)C(F)(F)C(F)(F)C(F)(F)C(F)(F)C(F)(F)C(F)(F)C(F)(F)F	inactive
CC(=O)OC(c1ccccc1)C(Cl)(Cl)Cl (centres undefined)	inactive
COC(=O)Cc1ccccc1	inactive
O=C(O)C(F)(F)C(F)(F)C(F)(F)C(F)(F)C(F)(F)C(F)(F)F	inactive
O=C(O)CCC(F)(C(F)(F)F)C(F)(F)F	inactive

read-out: Monocyte Chemoattractant Protein-1 (MCP1), CCL2 (gene 6347); test: BSK_hDFCGF_MCP1: BioMAP Diversity Plus: hDFCGF Assay for Monocyte Chemoattractant Protein-1 (MCP1) Biomarker Activity (AID 2284285); settings: primary human foreskin fibroblasts
How it was run: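 MCP-1 ELISA readout was taken 24 hours after dosing primary human dermal fibroblasts in the hDFCGF system, with DMSO as baseline. Parallel sulforhodamine B staining of total protein tracked overt cytotoxicity.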

SMILES	AC50	outcome
O=C(O)C(F)(F)C(F)(F)C(F)(F)C(F)(F)C(F)(F)C(F)(F)C(F)(F)C(F)(F)C(F)(F)C(F)(F)F	5.24 µM (active) and 5.63 µM (active)	
CC(=O)OC(c1ccccc1)C(Cl)(Cl)Cl (centres undefined)		inactive
COC(=O)Cc1ccccc1		inactive
O=C(O)C(F)(F)C(F)(F)C(F)(F)C(F)(F)C(F)(F)C(F)(F)F		inactive
O=C(O)CCC(F)(C(F)(F)F)C(F)(F)F		inactive

read-out: Vascular cell adhesion molecule 1 (VCAM1), VCAM1 (gene 7412); test: BSK_IMphg_VCAM1: BioMAP Diversity Plus: IMphg Assay for Vascular cell adhesion molecule 1 (VCAM1) Biomarker Activity (AID 2284286); settings: primary human endothelial cells with macrophages
How it was run: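 ELISA read-out of VCAM-1 on venular endothelial cell/macrophage co-cultures at 24 h post-treatment, with DMSO as baseline and positive-direction fitting. Parallel sulforhodamine B total-protein staining (560 nm) served as the overt cytotoxicity measure.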

SMILES	outcome
O=C(O)C(F)(F)C(F)(F)C(F)(F)C(F)(F)C(F)(F)C(F)(F)C(F)(F)C(F)(F)C(F)(F)C(F)(F)F	inactive
O=C(O)C(F)(F)C(F)(F)C(F)(F)C(F)(F)C(F)(F)C(F)(F)F	inactive
O=C(O)CCC(F)(C(F)(F)F)C(F)(F)F	inactive
